Only some compounds are listed: those with a hit (about 11% of all), similar ones and a draw of the others.
PNC inhibitor: blocks assembly of the perinucleolar compartment; PC3M PTB-GFP, PNC prevalence imaging, 16 h; stronger effect = lower value; activity change (PNC), negative = inhibition, % at 10 µM; 140,000 compounds, 3.1% hits;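 active = readout at or below -70, meaning at least 70% loss of cells showing the perinucleolar compartment, a nuclear body marking cancer cells; inconclusive = readout between -30 and a set limit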
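PC3M cells stably expressing PTB-GFP, 750–1000 cells/well, treated 16 h at 37 °C with compound (23 nl of library stock), in duplicate. After paraformaldehyde fixation and Hoechst stain, imaged at 20x; PNC prevalence scored by image analysis.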
ALDH1A1 block: ALDH1A1 (human) enzyme inhibition; P00352; Purified ALDH1A1, NADH fluorescence, propionaldehyde substrate; Potency, µM (titrated, usually from 75.3 µM), actives largely listed as inhibitors; 220,000 compounds, 7.3% hits; active = well fitted inhibition curve with a large enough effect, not every such curve was filed as active; inconclusive = small, poorly fitted or top-dose-only effect, or another doubt; inactive = no such curve, though single readings can be large or run the other way
Target sequence (P00352 whole entry, looked up): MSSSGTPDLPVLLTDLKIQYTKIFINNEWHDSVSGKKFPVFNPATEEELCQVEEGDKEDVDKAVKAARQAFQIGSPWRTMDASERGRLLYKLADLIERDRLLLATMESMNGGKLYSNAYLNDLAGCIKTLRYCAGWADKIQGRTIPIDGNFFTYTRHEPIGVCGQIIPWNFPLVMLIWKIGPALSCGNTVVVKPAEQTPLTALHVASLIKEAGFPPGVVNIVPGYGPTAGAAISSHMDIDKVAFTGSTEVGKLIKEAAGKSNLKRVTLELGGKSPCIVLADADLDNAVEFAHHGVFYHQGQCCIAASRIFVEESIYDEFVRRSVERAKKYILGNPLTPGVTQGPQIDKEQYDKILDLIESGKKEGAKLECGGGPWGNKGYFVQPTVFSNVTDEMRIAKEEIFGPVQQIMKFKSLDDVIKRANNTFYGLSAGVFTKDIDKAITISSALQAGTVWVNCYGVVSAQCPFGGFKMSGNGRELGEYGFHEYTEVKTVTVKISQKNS
12-hLO inh: inhibitors of human 12-lipoxygenase (ALOX12); 150,000 compounds, 0.12% hits; purified 12-hLO, xylenol orange hydroperoxide absorbance; AID 1452; P18054; Potency, µM (titrated, usually from 57.1 µM), most hits filed as inhibitors; also: nearly all actives have a fitted effect of over 55% in size
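Purified human 12hLO (150 nM), preincubated 15 min with compound, then 40 uM arachidonic acid for 30 min, room temperature, Hepes pH 7.0 with 0.01% Triton X-100. Hydroperoxide detected by ferrous iron/xylenol orange; 573/405 nm absorbance ratio gives reaction progress.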
HPGD block: HPGD (human) dehydrogenase inhibition. purified HPGD, NADH fluorescence kinetic, PGE2 substrate. Potency, µM, usual class: inhibitors. AID 894. 150,000 compounds, 4.3% hits. P15428; active = well fitted inhibition curve with a large enough effect, not every such curve was filed as active; inconclusive = small, poorly fitted or top-dose-only effect, or another doubt; inactive = no such curve, though single readings can be large or run the other way
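NADH formation kinetics: reaction with 30 uM PGE2 and 1 mM NAD+ (final), 20 nM enzyme, Tris-HCl pH 8 with Tween 20, after 15 min compound preincubation at room temperature. Fluorescence change, last versus first of five reads.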
IMPase cell inh: IMPase inhibition in cells; P97697; CHO-M1 cells, IP1 accumulation, HTRF TR-FRET ratio; inhibition (IP1 accumulation), % at 46.1 µM; 120,000 tested, under 10 active; active = well fitted curve in the direction sought with a large enough effect in the signal ratio, not every such curve was filed as active; inconclusive = small, poorly fitted or top-dose-only effect, or a change in a side signal; inactive = no such curve, though single readings can be large or run the other way; the % refers to the signal ratio;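 also: cells stimulated with carbachol in lithium chloride buffer; higher means more IMPase inhibition seen as more IP1 and lower FRET ratio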
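Cellular IMPase inhibition is scored as a rise in cytosolic IP1, detected by competitive TR-FRET between d2-labelled IP1 and a europium anti-IP1 antibody. M1-expressing CHO cells were stimulated with carbachol for 30 min at 37C, with lithium (50 mM LiCl) present in the buffer.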
IMPase Li cell: membrane-permeable IMPase blocker, potentiated with lithium | CHO-M1 cells, IP1 TR-FRET (IP-One), carbachol + lithium | Potency, µM (titrated, usually from 59.4 µM), most hits filed as inhibitors | 210,000 compounds, 0.35% hits | AID 1457;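 also: IP1 builds up when IMPase is blocked and the TR-FRET signal falls; nearly all actives have a fitted effect of over 50% in size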
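Steps: plate 2000 CHO-M1 cells per well and culture 16–30 h; add compound and lithium; incubate 30 min, 37C; add d2-IP1 tracer and Eu cryptate anti-IP1 antibody in lysis buffer; read after 10 min at room temperature.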
A number is an active result; i = inactive; ? = inconclusive; nt = not tested or not shown; [ ] = remark or other dose. Unless noted, calls follow the shape of the dose curve; as a rule, active = well fitted curve in the direction sought with a large enough effect; inconclusive = small, poorly fitted or top-dose-only effect, or another doubt; inactive = no such curve, though single readings can be large; an effect the other way counts as inactive or inconclusive.

SMILES | PNC inhibitor | ALDH1A1 block | 12-hLO inh | HPGD block | IMPase cell inh | IMPase Li cell
CC1=C(C(=O)OCc2ccccc2)C(/C=C/c2ccccc2)N2C(=O)CCSC2=N1 (stereo not given) | i | ? | i | i | nt | i
CCc1ccc(OCC(=O)N(Cc2ccc(Cl)cc2)C2CCS(=O)(=O)C2)cc1 (stereo not given) | nt | nt | nt | nt | i | nt
NC(Cc1ccc(O)c(O)c1)C(=O)O (stereo not given) | nt | ? | i | ? | nt | i
Nc1cccc(Cl)c1N1CCOCC1 | i | i | i | i | i | i
O=C(/C=C/c1ccco1)N1CCN(S(=O)(=O)c2cccs2)CC1 | nt | 7.1µM | nt | nt | nt | nt
O=S(=O)(c1ccccc1)N1CCC2(CCN(C(c3ccccc3)c3ccccc3)CC2)CC1 | nt | i | i | i | nt | i
Cc1c(C(=O)NCCc2ccccc2)oc2ccc(S(=O)(=O)N3CCOCC3)cc12 | ? | i | i | i | i | i
CC(=O)Nc1ccc(S(=O)(=O)N2CCSC2C(=O)O)cc1 (stereo not given) | i | 18µM | i | i | i | i
C/C(CCN1CCCCc2nc(C)c(C)cc21)=N\O[C@@H](C)c1cc(-c2c(C)cc(C)cc2C)no1 | nt | i[13.5 µM] | nt | nt | nt | nt
CN1CCN(CCCN)CC1 | nt | i[13.5 µM] | i[11.4 µM] | i | nt | i
COc1ccc(C2C(C#N)=C(C)NC3=C2C(=O)c2ccccc23)cc1 (stereo not given) | i | ? | i | i | i | i
c1ccc2sc(N3CCOCC3)nc2c1 | i | i | i | i | i | i
Cc1ccc(S(=O)(=O)NCc2c(-c3ccccc3)noc2C)cc1 | nt | 3.98µM | nt | nt | nt | nt
COc1ccccc1-n1cnnc1SCC(=O)N1CC(=O)Nc2ccccc21 | ? | 4.47µM | i | i | i | i
COc1ccc(/C=N/NC(=S)SC)cc1OC | nt | 10µM | nt | nt | nt | i
NS(=O)(=O)c1ccc(Oc2ccc(S(N)(=O)=O)cc2)cc1 | nt | i | nt | nt | nt | i
Cc1cccc(C)c1NC(=O)CSc1nnc(-c2ccco2)c(-c2ccco2)n1 | i | 7.1µM | i | 28µM | i | i
CCCN(CCC)S(=O)(=O)c1ccc(C(=O)N2CCC(=O)c3ccccc32)cc1 | i | 18µM | i | i | i | i
COc1cc(Br)cc2cc(C(=O)N3CCN(C(=O)c4ccco4)CC3)c(=O)oc12 | i | ? | i | i | i | i
O[C@H](CN1CCN(c2cccc(Cl)c2)CC1)C(c1ccccc1)c1ccccc1 | nt | i | i | i | i | i
O=C(/C=C\c1ccccc1)c1ccccc1O | nt | i[13.5 µM] | nt | nt | nt | nt
CC(C)NC(=O)N1CCC2(CC1)CCN(C(=O)c1ccco1)CC2 | nt | ? | i | i | nt | i
O=C(NC1CCCCC1)C1CCCN(c2nnnn2-c2ccccc2)C1 (stereo not given) | i | 10µM | i | i | i | i
Cc1ccc(S(=O)(=O)CCSc2nc(C)cc(C(F)(F)F)c2C#N)cc1 | -119 | 0.35µM | i | i | i | i
C=CCN1C(=O)C(O)(CC(=O)c2ccc(N)cc2)c2ccccc21 (stereo not given) | i | 5.6µM | i | i | i | i
SMILES | PNC inhibitor | ALDH1A1 block | 12-hLO inh | HPGD block | IMPase cell inh | IMPase Li cell
COC(=O)C1=NN(C(=O)c2ccccc2)C(C)(O)C1 (stereo not given) | ? | i | i | i | i | i
CCC(=O)N1CCN(c2nc(C)nc3sc(C)c(C)c23)CC1 | i | i | i | ? | i | i
O=C1[C@H]2[C@H]3[C@H](O)[C@H](O)C/C(=N/OCc4ccccc4)[C@@H]3CC[C@@H]2C(=O)N1c1cccc(Oc2ccccc2)c1 | nt | i[13.5 µM] | nt | nt | nt | nt
CCCCCCCC(=O)OCCOC(=O)CCCCCCC | nt | i | i[0.00818 µM] | i | nt | i
O=C(Nc1ccn(Cc2ccccc2F)n1)c1ccc(COc2ccc(Br)cc2)cc1 | -108.4 | ? | i | ? | i | i
CC(C)CCn1c(CN2CCOCC2)nc2c1c(=O)n(C)c(=O)n2C | ? | 14µM | i | i | i | i
CCCCNc1ncnc2c1cnn2-c1ccc(C)cc1C | ? | ? | i | ? | i | i
Cc1ccc(NC(=O)COC(=O)Cc2csc(-c3cccc(F)c3)n2)cc1C | ? | 11µM | i | i | nt | i
COc1cc(S(=O)(=O)N2CCC(c3nc4ccccc4s3)CC2)ccc1S(=O)(=O)N1CC(C)CC(C)C1 (stereo not given) | i | i | i | i | i | i
CC(C)OC(=O)CSc1nnc(-c2cnccn2)n1-c1ccc(Cl)cc1 | i | 10µM | i | i | i | i

Compound activity as filed in PubChem.
